In PubChem BioAssay (NCATS):
Inconclusive results are not listed. Calls of active or inactive are those of the source. Unless noted, the call rests on the fitted dose curve; in most records, active means well fitted curve in the direction sought with a large enough effect; inconclusive means small, poorly fitted or top-dose-only effect, or another doubt; inactive means no such curve, though single readings can be large; an effect the other way counts as inactive or inconclusive.

Key:
[1] = biological target: Ferritin light chain (Equus caballus) (UniProt P02791); assay: qHTS Validation Assay for Identification of Novel General Anesthetics (AID 2323); further: series mostly up to about 77 µM
Chain of Ferritin light chain (Equus caballus) (P02791 2-175 limits assumed): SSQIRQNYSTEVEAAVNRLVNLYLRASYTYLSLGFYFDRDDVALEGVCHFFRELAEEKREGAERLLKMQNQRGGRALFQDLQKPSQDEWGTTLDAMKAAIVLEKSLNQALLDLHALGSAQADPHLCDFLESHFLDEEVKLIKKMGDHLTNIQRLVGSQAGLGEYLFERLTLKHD
Procedure, shortened: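 Apoferritin from horse spleen (10 uM) was mixed with 1-aminoanthracene at 50% saturation in PBS, then compounds were added. After 10 min at room temperature, fluorescence was read (ex 380 nm, em 535 nm) and normalized to free-probe and complex controls.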

[2] = biological target: ATP-dependent DNA helicase Q1 (Homo sapiens) (UniProt P46063); assay: qHTS Validation Assay for Inhibitors of RecQ-Like Dna Helicase 1 (RECQ1) (AID 2353); further: potency means the concentration at half of the fitted maximal effect
Chain of ATP-dependent DNA helicase Q1 (Homo sapiens) (P46063 whole entry, looked up): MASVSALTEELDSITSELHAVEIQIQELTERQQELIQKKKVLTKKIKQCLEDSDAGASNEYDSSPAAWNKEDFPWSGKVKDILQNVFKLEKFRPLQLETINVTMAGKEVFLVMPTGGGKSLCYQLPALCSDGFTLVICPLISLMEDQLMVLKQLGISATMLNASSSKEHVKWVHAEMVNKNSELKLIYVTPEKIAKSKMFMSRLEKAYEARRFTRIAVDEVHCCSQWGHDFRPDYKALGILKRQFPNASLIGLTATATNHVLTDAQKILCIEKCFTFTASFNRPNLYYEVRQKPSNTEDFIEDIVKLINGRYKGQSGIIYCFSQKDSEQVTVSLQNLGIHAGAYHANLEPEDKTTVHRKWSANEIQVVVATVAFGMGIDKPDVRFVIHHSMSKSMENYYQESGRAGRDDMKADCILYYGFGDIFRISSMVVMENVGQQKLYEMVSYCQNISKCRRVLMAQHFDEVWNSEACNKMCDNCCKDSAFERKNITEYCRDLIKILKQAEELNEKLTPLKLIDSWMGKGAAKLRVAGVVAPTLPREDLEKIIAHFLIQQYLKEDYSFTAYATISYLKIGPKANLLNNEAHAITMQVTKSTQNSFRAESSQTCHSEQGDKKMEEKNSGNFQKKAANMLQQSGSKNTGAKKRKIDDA
Procedure, shortened: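 50 nM RECQ1T1 preincubated 15 min with compound in Tris pH 8.0 buffer with MgCl2, DTT, Tween-20 and 2.5 ug/ml poly(dI-dC); started with 200 nM TAMRA/BHQ-2 forked duplex and 2 mM ATP. Unwinding read as fluorescence (525/598 nm), two reads 2 h apart.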

[3] = biological target: RecQ-like DNA helicase BLM (Homo sapiens) (UniProt P54132); assay: qHTS Validation Assay for Inhibitors of Bloom's syndrome helicase (BLM) (AID 2364); further: potency means the concentration at half of the fitted maximal effect
Chain of RecQ-like DNA helicase BLM (Homo sapiens) (P54132 whole entry, looked up): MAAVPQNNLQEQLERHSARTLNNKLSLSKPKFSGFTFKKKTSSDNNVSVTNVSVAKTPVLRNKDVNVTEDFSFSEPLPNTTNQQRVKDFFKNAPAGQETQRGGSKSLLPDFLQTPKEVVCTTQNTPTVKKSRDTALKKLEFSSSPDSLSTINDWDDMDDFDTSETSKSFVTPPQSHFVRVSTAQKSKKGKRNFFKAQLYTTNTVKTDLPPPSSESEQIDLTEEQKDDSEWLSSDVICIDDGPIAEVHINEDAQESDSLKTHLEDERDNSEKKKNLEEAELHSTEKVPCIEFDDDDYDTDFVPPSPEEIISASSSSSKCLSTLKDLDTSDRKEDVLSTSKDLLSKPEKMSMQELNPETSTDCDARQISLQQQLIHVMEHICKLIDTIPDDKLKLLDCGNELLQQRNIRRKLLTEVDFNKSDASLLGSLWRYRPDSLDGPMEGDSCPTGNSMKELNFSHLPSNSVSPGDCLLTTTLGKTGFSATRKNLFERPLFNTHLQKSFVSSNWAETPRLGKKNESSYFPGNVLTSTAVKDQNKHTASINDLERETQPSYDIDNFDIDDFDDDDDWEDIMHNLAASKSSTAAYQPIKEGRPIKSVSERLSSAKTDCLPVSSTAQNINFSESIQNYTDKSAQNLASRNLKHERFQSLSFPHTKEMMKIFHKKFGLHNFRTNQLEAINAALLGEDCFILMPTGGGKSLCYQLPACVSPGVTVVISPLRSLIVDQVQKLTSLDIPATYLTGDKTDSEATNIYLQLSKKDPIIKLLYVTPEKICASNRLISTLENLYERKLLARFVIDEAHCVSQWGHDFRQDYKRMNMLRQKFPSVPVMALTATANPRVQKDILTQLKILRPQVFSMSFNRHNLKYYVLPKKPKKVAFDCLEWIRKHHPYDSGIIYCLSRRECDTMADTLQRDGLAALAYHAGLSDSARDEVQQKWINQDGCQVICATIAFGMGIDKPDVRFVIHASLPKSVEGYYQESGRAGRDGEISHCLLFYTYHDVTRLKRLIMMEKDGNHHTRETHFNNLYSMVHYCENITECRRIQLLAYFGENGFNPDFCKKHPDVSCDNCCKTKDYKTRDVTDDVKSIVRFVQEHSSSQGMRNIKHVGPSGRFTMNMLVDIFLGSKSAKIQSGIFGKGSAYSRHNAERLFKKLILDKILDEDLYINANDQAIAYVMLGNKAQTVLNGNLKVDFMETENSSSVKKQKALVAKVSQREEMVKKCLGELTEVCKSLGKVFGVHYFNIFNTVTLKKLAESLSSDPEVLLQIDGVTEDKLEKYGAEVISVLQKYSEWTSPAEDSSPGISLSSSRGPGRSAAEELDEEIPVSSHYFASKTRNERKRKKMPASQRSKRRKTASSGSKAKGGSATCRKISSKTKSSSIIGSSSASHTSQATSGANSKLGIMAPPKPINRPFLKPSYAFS
Procedure, shortened: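 50 nM BLM preincubated 15 min at room temperature with compound in pH 8.0 Tris buffer containing 2.5 ug/ml poly(dI-dC); started with 200 nM TAMRA/BHQ-2 forked duplex and 2 mM ATP (final). Unwinding read as TAMRA fluorescence increase, two reads 2 h apart.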

[4] = Cytometric Cell-Based qHTS for Inhibitors of the mTORC1 Signaling Pathway in MEF (Tsc2-/-, p53-/-) Cells (AID 2660); further: potency means the concentration at half of the fitted maximal effect
Procedure, shortened: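 Readout: Alexa-488 phospho-rpS6 (Ser235/236) intensity divided by PI intensity, thresholded against 7.5 nM rapamycin wells and reported as % positive cells. PI cell count served as the viability measure. Compound exposure was 24 hrs at 37 degree Celsius.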

[5] = High Content Imaging Cell-Based qHTS for Inhibitors of the mTORC1 Signaling Pathway in MEF (Tsc2-/-, p53-/-) Cells (AID 2666);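 further: percent of cells scored positive for phospho-rpS6 Ser235/236 immunostaining by imaging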; further: potency means the concentration at half of the fitted maximal effect
Procedure, shortened: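 Phospho-rpS6 (Ser235/236) immunofluorescence, normalized and scored as % positive cells using rapamycin and DMSO controls, was read in empty-vector Tsc2-/-, p53-/- MEFs after 24 h compound exposure at 37 C; propidium iodide counted cells.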

[6] = High Content Imaging Cell-Based qHTS for Inhibitors of the mTORC1 Signaling Pathway in MEF Cells (AID 2667); further: potency means the concentration at half of the fitted maximal effect
Procedure, shortened: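 WT MEFs (Tsc2-/-, p53-/- re-expressing Tsc2), in DMEM + 10% FBS, were treated with compound for 24 h at 37 C. Cells were then fixed and stained for phospho-rpS6 Ser235/236 with propidium iodide as cell count. Values are % positive cells, with thresholds set against rapamycin-treated cells.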

[7] = Validation screen for inhibitors of Lassa infection (AID 463096; calls by dose curve; further: potency means the concentration at half of the fitted maximal effect)
[8] = Validation screen for small molecules that induce DNA re-replication in MCF 10A normal breast cells (AID 463097); further: nearly all actives have a fitted effect of over 60% in size; further: potency means the concentration at half of the fitted maximal effect
Procedure, shortened: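 DNA re-replication was detected as a rise in nuclei with elevated Hoechst fluorescence after a 48 hr compound exposure of MCF 10A cells at 37 C.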

[9] = biological target: Ubiquitin carboxyl-terminal hydrolase 2 (Homo sapiens) (UniProt O75604); assay: qHTS Validation Assay for Inhibitors of Ubiquitin-specific Protease USP2a Using CHOP2 as the Reporter (AID 463106); further: potency means the concentration at half of the fitted maximal effect
Chain of Ubiquitin carboxyl-terminal hydrolase 2 (Homo sapiens) (O75604 whole entry, looked up): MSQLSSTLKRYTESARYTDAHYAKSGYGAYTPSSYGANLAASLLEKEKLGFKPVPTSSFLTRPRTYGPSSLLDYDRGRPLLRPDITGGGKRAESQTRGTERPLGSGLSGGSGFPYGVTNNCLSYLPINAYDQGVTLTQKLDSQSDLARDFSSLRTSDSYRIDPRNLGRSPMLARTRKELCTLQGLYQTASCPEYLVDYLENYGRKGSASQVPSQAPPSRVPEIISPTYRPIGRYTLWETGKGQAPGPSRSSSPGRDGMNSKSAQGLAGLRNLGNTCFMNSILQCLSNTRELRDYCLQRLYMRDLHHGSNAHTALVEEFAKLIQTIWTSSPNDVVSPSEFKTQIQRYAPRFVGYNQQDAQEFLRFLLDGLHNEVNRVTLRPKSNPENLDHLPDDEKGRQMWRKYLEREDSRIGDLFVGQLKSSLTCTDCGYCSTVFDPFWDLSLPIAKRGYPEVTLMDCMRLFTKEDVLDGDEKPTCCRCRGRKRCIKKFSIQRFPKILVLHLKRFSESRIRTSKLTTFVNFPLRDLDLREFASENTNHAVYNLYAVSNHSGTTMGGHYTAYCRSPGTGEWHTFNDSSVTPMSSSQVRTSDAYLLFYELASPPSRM
Procedure, shortened: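 USP2 core (10 nM final) was preincubated with compound 30 min at RT in pH 8.0 Tris/CaCl2/beta-ME/CHAPS buffer. Ub-CHOP2 and reporter substrate (25 nM final each) were then added, with fluorescence (Ex 485/Em 531) read after 60 min. Data were normalized to NEM full inhibition and fitted to concentration-response curves.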

[10] = biological target: DNA polymerase III PolC-type (Bacillus subtilis (strain 168)) (UniProt P13267); assay: qHTS Validation Assay for the Inhibitors of DNA Replication in Gram-Positive Bacteria (AID 485295); further: potency means the concentration at half of the fitted maximal effect
Chain of DNA polymerase III PolC-type (Bacillus subtilis (strain 168)) (P13267 whole entry, looked up): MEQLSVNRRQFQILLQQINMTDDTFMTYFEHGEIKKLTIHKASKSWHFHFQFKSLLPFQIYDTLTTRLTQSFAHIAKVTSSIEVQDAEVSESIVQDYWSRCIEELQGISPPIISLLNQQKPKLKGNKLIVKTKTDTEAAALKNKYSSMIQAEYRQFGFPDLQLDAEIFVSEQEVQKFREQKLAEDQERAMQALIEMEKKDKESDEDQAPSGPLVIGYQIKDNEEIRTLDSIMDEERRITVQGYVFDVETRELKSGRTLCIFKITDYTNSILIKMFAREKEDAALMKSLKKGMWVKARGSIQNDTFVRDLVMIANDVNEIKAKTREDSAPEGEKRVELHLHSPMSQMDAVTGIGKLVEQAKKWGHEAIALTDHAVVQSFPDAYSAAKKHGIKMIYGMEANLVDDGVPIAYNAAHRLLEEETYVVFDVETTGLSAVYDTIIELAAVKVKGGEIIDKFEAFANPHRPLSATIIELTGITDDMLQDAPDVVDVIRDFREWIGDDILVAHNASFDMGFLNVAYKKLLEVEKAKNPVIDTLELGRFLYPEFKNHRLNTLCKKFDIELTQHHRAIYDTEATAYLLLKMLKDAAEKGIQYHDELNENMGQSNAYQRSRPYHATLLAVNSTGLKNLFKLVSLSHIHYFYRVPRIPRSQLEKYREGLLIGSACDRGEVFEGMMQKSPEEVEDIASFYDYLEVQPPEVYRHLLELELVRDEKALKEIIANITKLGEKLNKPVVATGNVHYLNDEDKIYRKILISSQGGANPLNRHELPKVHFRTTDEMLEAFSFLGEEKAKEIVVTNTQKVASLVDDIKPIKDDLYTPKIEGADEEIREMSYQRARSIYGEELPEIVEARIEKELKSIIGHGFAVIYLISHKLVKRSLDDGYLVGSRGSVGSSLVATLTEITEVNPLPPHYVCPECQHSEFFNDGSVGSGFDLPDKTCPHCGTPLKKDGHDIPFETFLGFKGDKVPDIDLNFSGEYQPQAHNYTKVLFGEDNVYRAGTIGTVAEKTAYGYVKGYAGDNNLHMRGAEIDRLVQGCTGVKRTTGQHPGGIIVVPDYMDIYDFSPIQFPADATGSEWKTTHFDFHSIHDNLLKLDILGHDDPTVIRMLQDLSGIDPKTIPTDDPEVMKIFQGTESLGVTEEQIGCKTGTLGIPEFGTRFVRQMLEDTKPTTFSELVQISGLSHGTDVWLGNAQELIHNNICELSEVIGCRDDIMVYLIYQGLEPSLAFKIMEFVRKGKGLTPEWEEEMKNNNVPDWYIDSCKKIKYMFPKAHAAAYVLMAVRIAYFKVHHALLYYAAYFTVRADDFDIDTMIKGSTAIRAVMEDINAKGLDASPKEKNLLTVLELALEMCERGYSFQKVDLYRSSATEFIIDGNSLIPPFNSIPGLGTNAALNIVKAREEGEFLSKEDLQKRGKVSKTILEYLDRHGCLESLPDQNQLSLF
Procedure, shortened: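 Primed replication of single-stranded M13Gori by a four-protein B. subtilis holoenzyme is measured at room temperature. Double-stranded product is quantified by PicoGreen fluorescence after an EDTA stop; inhibition is scaled between DMSO and EDTA controls.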

[11] = biological target: Beta-2 adrenergic receptor (Homo sapiens) (UniProt P07550); assay: qHTS validation assay of beta-arrestin-biased ligands of beta2-adrenergic receptor (AID 485366)
Chain of Beta-2 adrenergic receptor (Homo sapiens) (P07550 whole entry, looked up): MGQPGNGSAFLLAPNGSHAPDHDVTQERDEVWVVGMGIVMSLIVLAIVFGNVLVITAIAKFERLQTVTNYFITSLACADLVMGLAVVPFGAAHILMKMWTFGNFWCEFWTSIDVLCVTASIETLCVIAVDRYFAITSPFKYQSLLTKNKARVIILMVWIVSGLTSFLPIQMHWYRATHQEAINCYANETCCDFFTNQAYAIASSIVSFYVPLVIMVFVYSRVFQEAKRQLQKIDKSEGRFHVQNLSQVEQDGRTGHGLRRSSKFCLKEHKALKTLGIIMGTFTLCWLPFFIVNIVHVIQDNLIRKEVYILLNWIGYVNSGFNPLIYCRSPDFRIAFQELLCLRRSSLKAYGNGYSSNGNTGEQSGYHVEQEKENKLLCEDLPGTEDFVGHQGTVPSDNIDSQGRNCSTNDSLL
Procedure, shortened: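 Tango cells (recombinant beta2-AR with recombinant beta-arrestin; recruitment releases tTA driving luciferase) were treated with compounds titrated up to 46 microM for 18 hr at 37 degrees C. Luminescence gave %Activity, and concentration-response curves were curve-classified.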

[12] = biological target: ATP-dependent 6-phosphofructokinase (Trypanosoma brucei brucei) (UniProt O15648); assay: qHTS Validation Assay to Find Inhibitors of T. brucei phosphofructokinase (AID 485368); further: potency means the concentration at half of the fitted maximal effect
Procedure, shortened: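 Compounds (up to 57 uM, titration series) were pinned into substrate buffer, then 1.25 nM PFK added; after 45 min at room temperature, ADP product was quantified by ADP-Glo luminescence and concentration-response curves fitted.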

[13] = Quantitative high throughput screen for delayed death inhibitors of the malarial parasite plastid, 96 hour incubation (AID 488745); further: nearly all actives have a fitted effect of over 70% in size; further: potency means the concentration at half of the fitted maximal effect
Procedure, shortened: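 Infected erythrocytes were added to compound in Albumax-supplemented RPMI 1640 at 0.1% parasitemia and 2% hematocrit (final), incubated 96 h at 37 C under 5% CO2, then luciferase reagent was added and luminescence measured.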

[14] = Quantitative high throughput screen for delayed death inhibitors of the malarial parasite plastid, 48 hour incubation (AID 488752); further: nearly all actives have a fitted effect of over 65% in size; further: potency means the concentration at half of the fitted maximal effect
Procedure, shortened: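 Readout is firefly luciferase luminescence from a reporter integrated into the parasite genome, with lower signal taken as inhibited growth. Infected red cells (0.1% parasitemia, 2% hematocrit final) are cultured with compound for one 48 h cycle at 37 C.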

[15] = Cytometry Cell-Based qHTS for Inhibitors of the mTORC1 Signaling Pathway in MEF cells (AID 2668);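 further: Tsc2-/- p53-/- mouse embryonic fibroblasts stably re-expressing wild-type Tsc2; percent cells positive for phospho-rpS6 Ser235/236 relative to propidium iodide stain; series mostly up to about 38 µM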
Procedure, shortened: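 Pathway inhibition in WT Tsc2-rescued Tsc2-/-, p53-/- MEFs is measured as the Alexa-488 phospho-rpS6 to propidium iodide intensity ratio after 24 hrs of compound at 37 degree Celsius. PI-stained cell number gives viability.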

[16] = biological target: Tumor susceptibility gene 101 protein (Homo sapiens) (UniProt Q99816); assay: qHTS Validation Assay for Iinhibitors of HIV-1 Budding by Blocking the Interaction of PTAP/TSG101 (AID 485342; calls by dose curve)
Procedure, shortened: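 Fluorescence anisotropy measured PTAP-Tsg101 interaction. Final concentrations were 10 uM protein domain and 50 nM labeled peptide, equilibrated 20 min at room temperature.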

[17] = qHTS Validation Assay to Find Inhibitors of Chronic Active B-Cell Receptor Signaling (AID 485345; active means well fitted curve in the direction sought with a large enough effect in the main read-out, with a control signal flat, not every such curve was filed as active)
Procedure, shortened: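 TMD8 ABC-DLBCL cells stably carrying doxycycline-inducible IkappaBalpha–green luciferase fusion plus unfused red luciferase; compounds 46 uM to 3 nM, 4 h at 37C with doxycycline. Corrected green/red luminescence ratio normalized to 10 uM MG-132 and basal cell wells; curves fitted.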

Measured: Potency

COc1ccc(CNC(=O)/C=C/c2ccc3[nH]cc(CCN(C)C)c3c2)cc1
active: [13] 11.7 µM
inactive: [1] | [2] | [3] | [4] | [5] | [6] | [7] | [8] | [9] | [10] | [11] | [12]

CN1C2CCC1CC(OC(c1ccccc1)c1ccccc1N)C2 (stereo not drawn)
inactive: [1] | [2] | [3] | [4] | [5] | [6] | [7] | [8] | [9] | [10] | [11] | [12] | [13] | [14]

Cc1c2ccncc2c(C)c2c1[nH]c1ccccc12
inactive: [1] | [3] | [6] | [9] | [11]
active: [2] 10 µM | [8] 7.08 µM | [13] 1.17 µM | [14] 1.85 µM

C=CCN1CC[C@]23c4c5ccc(O)c4O[C@H]2/C(=N/NC(=O)c2ccccc2)CC[C@@]3(O)[C@H]1C5
inactive: [1] | [2] | [4] | [5] | [6] | [15] | [7] | [8] | [9] | [10] | [16] | [11]

NCC(CP(=O)(O)O)c1ccc(Cl)cc1 (stereo not drawn)
inactive: [1] | [2] | [3] | [5] | [6] | [7] | [8] | [9] | [10] | [16] | [11] | [12] | [13] | [14]

CC(C)NP(=O)(NC(C)C)OP(=O)(NC(C)C)NC(C)C
inactive: [1] | [2] | [3] | [5] | [6] | [7] | [8] | [9] | [10] | [16] | [11] | [14]

NC(=O)c1cc(N2CC2)c([N+](=O)[O-])cc1[N+](=O)[O-]
inactive: [1] | [2] | [4] | [5] | [6] | [15] | [7] | [8] | [9] | [10] | [16] | [17] | [11] | [12] | [13] | [14]

O=[N+]([O-])c1ccc2nc(N3CCNCC3)ccc2c1
inactive: [1] | [2] | [3] | [5] | [6] | [15] | [8] | [9] | [10] | [16] | [11] | [13] | [14]

CP(=O)(O)C1=CCNCC1
inactive: [1] | [2] | [4] | [5] | [6] | [7] | [8] | [9] | [10] | [16] | [17] | [11] | [13] | [14]

NCCCP(=O)(O)O
inactive: [1] | [2] | [5] | [6] | [15] | [7] | [8] | [9] | [10] | [16] | [11] | [12] | [13] | [14]

CNc1ccc2oc(C[C@H]3O[C@@]4(CC[C@H]3C)O[C@H]([C@H](C)C(=O)c3ccc[nH]3)[C@H](C)C[C@H]4C)nc2c1C(=O)O
active: [4] 14.7 µM | [5] 2.61 µM | [7] 7.08 µM | [8] 1.58 µM | [13] 0.104 µM | [14] 2.33 µM
inactive: [1] | [2] | [9] | [10] | [16] | [11]

COc1ccc2[nH]cc(CCN)c2c1
inactive: [1] | [2] | [4] | [5] | [6] | [7] | [8] | [9] | [10] | [16] | [17] | [11] | [13] | [14]

CN(N=O)c1ccc(O)c(O)c1
active: [2] 1.12 µM | [3] 6.31 µM | [9] 4.14 µM | [10] 23.8 µM
inactive: [5] | [6] | [15] | [7] | [8] | [16] | [17] | [11] | [13] | [14]

O=C(O)c1cc[c]([Hg][Cl])cc1
active: [10] 4.74 µM | [12] 0.269 µM | [13] 2.08 µM | [14] 4.15 µM
inactive: [1] | [2] | [5] | [6] | [15] | [7] | [8] | [9] | [16] | [11]

CC12NC(Cc3ccccc31)c1ccccc12 (stereo not drawn)
inactive: [1] | [2] | [5] | [6] | [15] | [7] | [8] | [9] | [10] | [16] | [17] | [11] | [13] | [14]

CC1(C(=O)O)C2CCC(O2)C1(C)C(=O)O (stereo not drawn)
active: [5] 18.5 µM | [6] 3.69 µM | [13] 3.29 µM | [14] 5.22 µM
inactive: [1] | [2] | [9] | [10] | [11] | [12]

CCCN1CCCC2Cc3[nH]ncc3CC21 (stereo not drawn)
inactive: [1] | [2] | [7] | [8] | [13] | [14]

COc1ccc2c(c1OC)C(=O)OC2C1c2cc3c(cc2CCN1C)OCO3 (stereo not drawn)
inactive: [1] | [2] | [7] | [8]

CC(N)[C@H](O)c1ccc(O)c(O)c1 (stereo partly drawn)
inactive: [1] | [2] | [4] | [5] | [7] | [8] | [9] | [10] | [16] | [17] | [11] | [13] | [14]
active: [12] 5.36 µM

OC1CCCCC1N1CCC(c2ccccc2)CC1 (stereo not drawn)
inactive: [1] | [2] | [4] | [5] | [6] | [15] | [8] | [9] | [10] | [16] | [17] | [11] | [12] | [13] | [14]
